Reference: PubChem BioAssay
Calls of active or inactive are those of the source.

What was measured:
Albumin (Bos taurus) = Albumin (Bos taurus) (UniProt P02769); assay: compounds binding labelled BSA control protein – biochemical, small-molecule microarray, Alexa647 label, 635/667 nm fluorescence, artefact control for SMM control protein annotation, profiling panel (AID 1118); conditions: BSA-A647 binding, fluorescence 635 nm, higher = more signal;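 further: score merges 667 nm emission intensity and signal-to-noise per printed compound spot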
[1] = probe aXIP binding to arrayed compounds – biochemical, NeuroSMM set, 635/667 nm fluorescence, primary screen (AID 1119); conditions: small-molecule microarray, higher = more signal, called active from +8 up or from −8 down;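 further: probe is the protein aXip251-270 applied at 1 µg/mL to compound-printed slides; binding of probe to printed compounds measured as 667 nm fluorescence plus signal to noise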
[2] = probe aNOTCH3 binding on compound microarray – biochemical, small-molecule microarray, 635/667 nm fluorescence, primary screen (AID 1120); conditions: higher = more signal;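 further: probe is a biotin-tagged antibody raised against NOTCH3 rather than NOTCH3 protein; score merges spot fluorescence near 667 nm with spot signal to noise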
[3] = probe aNOTCH2 binding on compound microarray – biochemical, small-molecule microarray, 635/667 nm fluorescence, primary screen (AID 1121); conditions: higher = more signal;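 further: score merges feature fluorescence read at 667 nm with its signal to noise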
[4] = target: Carbonic anhydrase 2 (Homo sapiens) (UniProt P00918); assay: compounds binding carbonic anhydrase 2 – biochemical, small-molecule microarray, Alexa647-labelled CAII, profiling panel (AID 1122); conditions: CAII-A647 binding fluorescence, higher = more signal
[5] = COS7 lysate on small-molecule microarray, probe aHis, 635 nm (AID 1123); conditions: COS7 cell lysate, fluorescence, higher = more signal;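 further: z-score combines 667nm fluorescence intensity with signal-to-noise per printed compound spot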
[6] = probe aLAP1 signal on lysate-treated microarray – cell lysate, small-molecule microarray, COS7 lysate, primary screen (AID 1124); conditions: probe aLAP1, fluorescence, higher = more signal;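 further: lysate comes from COS7 cells expressing LAP1 and is applied at 0.3 µg/mL; score merges spot fluorescence near 667 nm with signal-to-noise over triplicate slides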
Sam68 (KHDRBS1) = assay: compounds binding KHDRBS1 protein – biochemical, small-molecule microarray, 635 nm fluorescence, primary screen (AID 1125); conditions: higher = more signal;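 further: score merges 667 nm channel intensity with signal to noise over triplicate slides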
[7] = system: Chordin-like protein 2 (CHRDL2); assay: compounds binding chordin-like 2 – biochemical, small-molecule microarray, 635 nm fluorescence, primary screen (AID 1126); conditions: fluorescence 635 nm, higher = more signal;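 further: printed compound slides probed with Chrdl2 protein at 4 µg/mL for 1 h at 4 C; score merges 667 nm emission intensity with signal to noise over three replicate slides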
[8] = target: Concanavalin-A (Canavalia ensiformis) (UniProt P02866); assay: compounds binding concanavalin A lectin – biochemical, small-molecule microarray, Alexa647 label, 635 nm, artefact control for SMM control protein annotation, primary screen (AID 1127); conditions: ConA-A647 binding fluorescence, higher = more signal;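 further: z combines 667 nm emission intensity with signal-to-noise across three replicate slides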
[9] = compounds binding Alexa647 anti-His antibody – biochemical, small-molecule microarray, 635 nm fluorescence, artefact control for SMM control protein annotation, primary screen (AID 1128); conditions: higher = more signal;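 further: score merges feature fluorescence with signal-to-noise for each printed compound spot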
[10] = system: Human papillomavirus type 1a E7 protein (residues 1-88); assay: HPV1a E7 small-molecule binders, primary screen, biochemical, small-molecule microarray, residues 1-88, 635 nm (AID 1129); conditions: small-molecule microarray binding, fluorescence 635 nm; higher = more signal
[11] = target: Focal adhesion kinase 1 (Homo sapiens) (UniProt Q05397); assay: PTK2 protein binding on printed compound slides – biochemical, small-molecule microarray, 635/667 nm fluorescence, BSA, DTT, primary screen (AID 1130); conditions: 635 nm fluorescence, higher = more signal;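 further: composite of spot emission at 667 nm and signal to noise over triplicate slides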
[12] = system: Fibrinogen (Alexa647-labelled); assay: Alexa647-fibrinogen binding to printed small molecules – biochemical, small-molecule microarray, 635/667 nm fluorescence, artefact control for SMM control-protein annotation, profiling panel (AID 1131); conditions: fibrinogen-A647 binding fluorescence, higher = more signal;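 further: z-score merges 667 nm fluorescence with per-spot signal-to-noise over triplicate slides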
[13] = target: Follistatin (Homo sapiens) (UniProt P19883); assay: FST protein binding to printed compounds – biochemical, small-molecule microarray, 635/667 nm fluorescence, primary screen (AID 1132); conditions: 635 nm fluorescence, higher = more signal
[14] = target: Fibroblast growth factor 2 (Homo sapiens) (UniProt P09038); assay: basic fibroblast growth factor binding to printed compounds – biochemical, small-molecule microarray, 635/667 nm fluorescence, primary screen (AID 1133); conditions: FGF2, fluorescence 635/667, higher = more signal
[15] = JC-1 mitochondrial potential readout, lung cancer cells – cell-based, A549, JC-1 fluorescence, basal, 24 h, 100 nL, profiling panel (AID 1138); conditions: higher = more signal;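 further: A549 lung adenocarcinoma cells under basal conditions with no added stimulus; test concentration not given here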
Lefty1 = Lefty1 protein binding to printed compounds – biochemical, small-molecule microarray, 635/667 nm fluorescence, primary screen (AID 1139); conditions: fluorescence 635/667, higher = more signal
[16] = system: wheat germ agglutinin (Triticum aestivum), Alexa647-labelled; assay: Alexa647-WGA lectin binding to printed small molecules – biochemical, small-molecule microarray, 635/667 nm fluorescence, artefact control for SMM control-protein annotation, profiling panel (AID 1140); conditions: WGA-A647 binding, 635 nm fluorescence, higher = more signal;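 further: score merges 667 nm feature emission with signal to noise over triplicate slides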
[17] = target: Luciferin 4-monooxygenase (Photinus pyralis) (UniProt P08659); assay: inhibition of purified Photinus pyralis luciferase – biochemical, luminescence, purified enzyme, 2006 set, primary screen (AID 1141); conditions: purified firefly luciferase, SteadyGlo luminescence, 30 min; higher = more signal, called active from +8 up or from −8 down;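 further: cell-free assay with purified firefly luciferase at 100 ng per well in PBS; test concentration not given here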
Chain of Luciferin 4-monooxygenase (Photinus pyralis) (P08659 whole entry, looked up): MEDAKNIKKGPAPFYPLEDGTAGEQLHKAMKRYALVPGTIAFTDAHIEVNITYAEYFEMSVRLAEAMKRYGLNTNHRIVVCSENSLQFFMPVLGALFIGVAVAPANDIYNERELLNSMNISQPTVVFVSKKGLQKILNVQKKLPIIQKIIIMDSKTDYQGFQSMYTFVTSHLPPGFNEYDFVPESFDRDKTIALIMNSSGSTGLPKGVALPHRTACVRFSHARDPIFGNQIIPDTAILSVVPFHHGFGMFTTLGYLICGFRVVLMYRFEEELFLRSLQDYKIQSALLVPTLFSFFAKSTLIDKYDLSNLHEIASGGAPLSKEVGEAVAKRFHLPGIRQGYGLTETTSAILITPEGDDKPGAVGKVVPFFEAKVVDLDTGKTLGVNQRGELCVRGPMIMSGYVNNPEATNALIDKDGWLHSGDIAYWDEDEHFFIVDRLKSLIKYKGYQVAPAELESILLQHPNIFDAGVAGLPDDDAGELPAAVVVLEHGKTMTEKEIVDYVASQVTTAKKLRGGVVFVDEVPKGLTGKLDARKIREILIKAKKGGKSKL

Chain of Albumin (Bos taurus) (P02769 whole entry, looked up): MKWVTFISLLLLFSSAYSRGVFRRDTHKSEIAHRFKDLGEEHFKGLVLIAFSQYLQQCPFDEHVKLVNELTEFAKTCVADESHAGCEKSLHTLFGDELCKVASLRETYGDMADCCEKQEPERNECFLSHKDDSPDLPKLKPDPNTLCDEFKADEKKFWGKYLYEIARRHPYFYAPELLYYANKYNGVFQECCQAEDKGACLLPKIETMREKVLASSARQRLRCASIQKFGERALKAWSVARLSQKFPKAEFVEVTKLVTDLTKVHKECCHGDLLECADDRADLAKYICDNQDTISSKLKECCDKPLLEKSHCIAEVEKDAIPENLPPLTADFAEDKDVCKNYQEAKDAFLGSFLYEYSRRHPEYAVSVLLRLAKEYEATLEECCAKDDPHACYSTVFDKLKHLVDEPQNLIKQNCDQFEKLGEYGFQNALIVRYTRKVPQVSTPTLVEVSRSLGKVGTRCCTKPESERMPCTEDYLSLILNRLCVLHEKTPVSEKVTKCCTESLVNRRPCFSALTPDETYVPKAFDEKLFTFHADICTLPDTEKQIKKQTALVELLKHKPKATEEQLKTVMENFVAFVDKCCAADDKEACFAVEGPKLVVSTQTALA
Chain of Focal adhesion kinase 1 (Homo sapiens) (Q05397 whole entry, looked up): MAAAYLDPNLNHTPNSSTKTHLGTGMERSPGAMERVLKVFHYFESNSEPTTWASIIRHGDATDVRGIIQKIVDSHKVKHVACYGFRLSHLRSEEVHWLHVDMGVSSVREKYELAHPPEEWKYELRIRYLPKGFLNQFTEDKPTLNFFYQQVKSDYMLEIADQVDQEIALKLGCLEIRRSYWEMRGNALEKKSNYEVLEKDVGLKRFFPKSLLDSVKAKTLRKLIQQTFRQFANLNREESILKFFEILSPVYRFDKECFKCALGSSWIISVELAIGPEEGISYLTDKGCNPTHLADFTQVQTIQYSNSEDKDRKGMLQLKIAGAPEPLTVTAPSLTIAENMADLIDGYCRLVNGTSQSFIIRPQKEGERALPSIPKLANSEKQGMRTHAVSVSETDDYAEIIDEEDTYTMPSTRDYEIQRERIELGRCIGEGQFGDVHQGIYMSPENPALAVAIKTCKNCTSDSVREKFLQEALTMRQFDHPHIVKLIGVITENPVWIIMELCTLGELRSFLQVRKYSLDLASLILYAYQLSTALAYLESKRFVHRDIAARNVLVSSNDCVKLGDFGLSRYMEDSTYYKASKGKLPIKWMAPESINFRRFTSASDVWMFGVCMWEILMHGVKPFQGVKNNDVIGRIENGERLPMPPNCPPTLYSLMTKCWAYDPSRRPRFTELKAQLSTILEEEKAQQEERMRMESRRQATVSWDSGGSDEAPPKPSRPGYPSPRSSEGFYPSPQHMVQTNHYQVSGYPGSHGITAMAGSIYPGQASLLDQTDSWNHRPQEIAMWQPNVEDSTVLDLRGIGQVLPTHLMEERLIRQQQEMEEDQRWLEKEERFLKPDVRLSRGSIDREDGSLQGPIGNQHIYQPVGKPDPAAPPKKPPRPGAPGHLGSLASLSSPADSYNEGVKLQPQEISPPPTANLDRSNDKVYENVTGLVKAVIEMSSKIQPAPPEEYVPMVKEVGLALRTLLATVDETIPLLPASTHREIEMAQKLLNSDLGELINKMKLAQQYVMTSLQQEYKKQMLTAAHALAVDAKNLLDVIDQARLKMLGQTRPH
Chain of Concanavalin-A (Canavalia ensiformis) (P02866 whole entry, looked up): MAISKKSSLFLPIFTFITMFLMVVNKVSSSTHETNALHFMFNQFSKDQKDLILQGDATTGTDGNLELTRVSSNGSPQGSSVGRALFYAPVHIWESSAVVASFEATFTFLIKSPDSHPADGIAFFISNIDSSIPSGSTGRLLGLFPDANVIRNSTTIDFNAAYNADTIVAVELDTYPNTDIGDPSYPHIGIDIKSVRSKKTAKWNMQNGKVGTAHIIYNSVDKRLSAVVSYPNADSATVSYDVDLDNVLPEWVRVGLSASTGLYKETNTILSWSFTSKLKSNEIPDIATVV
Chain of Follistatin (Homo sapiens) (P19883 whole entry, looked up): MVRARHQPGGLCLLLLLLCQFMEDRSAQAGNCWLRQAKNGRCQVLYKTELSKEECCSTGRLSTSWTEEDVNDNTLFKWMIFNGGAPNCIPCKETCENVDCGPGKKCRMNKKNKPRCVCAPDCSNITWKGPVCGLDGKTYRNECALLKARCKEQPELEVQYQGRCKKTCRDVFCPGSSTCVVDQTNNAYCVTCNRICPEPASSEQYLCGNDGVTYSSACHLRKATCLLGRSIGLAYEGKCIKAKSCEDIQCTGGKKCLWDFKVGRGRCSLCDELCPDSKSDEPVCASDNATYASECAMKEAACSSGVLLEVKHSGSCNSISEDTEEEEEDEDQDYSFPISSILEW
Chain of Fibroblast growth factor 2 (Homo sapiens) (P09038 whole entry, looked up): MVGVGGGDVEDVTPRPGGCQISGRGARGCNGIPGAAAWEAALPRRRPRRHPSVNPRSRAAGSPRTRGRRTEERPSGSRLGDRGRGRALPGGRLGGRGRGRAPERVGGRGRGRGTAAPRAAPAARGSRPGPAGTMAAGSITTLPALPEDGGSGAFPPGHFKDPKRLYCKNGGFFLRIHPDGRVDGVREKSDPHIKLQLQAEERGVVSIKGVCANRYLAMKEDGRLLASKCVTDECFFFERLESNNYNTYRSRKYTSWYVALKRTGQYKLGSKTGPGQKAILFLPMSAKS

SMILES | composite z-score (Albumin (Bos taurus)) | composite Z-score [1] | composite z-score [2] | composite z-score [3] | composite z-score [4] | composite z-score [5] | composite z-score [6] | composite z-score (Sam68 (KHDRBS1)) | composite z-score [7] | composite z-score [8] | composite z-score [9] | composite z-score [10] | composite z-score [11] | composite z-score [12] | composite z-score [13] | composite z-score [14] | z-score [15] | composite z-score (Lefty1) | composite z-score [16] | z-score [17]
O=C(NCc1ccccc1)[C@@H]1c2ccccc2C(=O)N(Cc2ccccc2Cl)[C@H]1c1ccc(CO)cc1 | -0.0154 | 1.24 (inactive) | 0.0749 | -0.0165 | 0.693 | 2.36 | 0.954 | 1.35 | 0.702 | 1.13 | 2.46 | 1.17 | 0.719 | 0.562 | 1.47 | 1.22 | 1.88 | 0.817 | 0.704 | -1.01 (inactive)
CO[C@H]1O[C@H](CO)[C@@H](OC(=O)Nc2ccccc2)[C@H](OC(=O)Nc2ccc3c(c2)OCO3)[C@H]1OC(=O)Nc1ccc2c(c1)OCO2 | 0.06 | 0.219 (inactive) | 0.224 | -0.0289 | 0.599 | 2.14 | 0.294 | 1.29 | -0.494 | 1.18 | 1.75 | 1.19 | 2.04 | 0.172 | 0.612 | -0.0687 | 0.316 | 0.345 | 0.571 | -1.63 (inactive)
COc1ccc([Si](C)(C)[C@@H]2[C@@H](CCn3cc([C@H](O)c4ccccc4)nn3)O[C@]3(C(=O)N(C)c4c(Br)cc(C)cc43)[C@H]2C)cc1 | -0.0364 | 0.62 (inactive) | -0.129 | -0.118 | -0.273 | -0.525 | -0.129 | -0.849 | -0.254 | -0.679 | 0.18 | -0.773 | -0.501 | -0.59 | 1.19 | 1.44 | 0.517 | -0.166 | 0.397 | -2.15 (inactive)
CO[C@H]1O[C@H](CO)[C@@H](OC(=O)Nc2ccccc2)[C@H](OC(=O)Nc2ccccc2-c2ccccc2)[C@H]1OC(=O)Nc1ccccc1-c1ccccc1 | 0.925 | 0.563 (inactive) | -0.0903 | -0.103 | 0.556 | 1.63 | 0.463 | 1.3 | -0.159 | 1.19 | 2.03 | 1.23 | 1.17 | 0.903 | 0.754 | 0.292 | -1.05 | 0.601 | 1.19 | -0.864 (inactive)
C=CCN1C(=O)[C@@]2(O[C@@H](CCO)[C@H]([Si](C)(C)c3ccc(OC)cc3)[C@H]2C)c2cc(N3C(=O)c4cccc5cccc3c45)ccc21 | 0.691 | -0.159 (inactive) | 0.0425 | -0.0956 | 0.355 | 0.964 | 1.13 | 0.897 | -0.487 | 1.06 | 2.09 | 1 | 0.617 | 0.302 | -0.233 | -0.145 | -0.456 | -0.272 | 0.525 | -1.53 (inactive)
